According to PubChem BioAssay:
Active and inactive are the calls of the source.

Assays:
[1] = compound effects on lung adenocarcinoma cell viability – A549, calcein-AM fluorescence, 48 h, basal, profiling panel (AID 1162); settings: higher = more signal
[2] = compound effects on differentiated 3T3-L1 adipocyte viability – cell-based, 3T3-L1 adipocytes, calcein-AM fluorescence, 48 h, basal, profiling panel (AID 1163); settings: 3T3-L1 adipocytes viability, higher = more signal
[3] = compound effects on hepatocellular carcinoma cell viability – HepG2, calcein-AM fluorescence, 48 h, basal, profiling panel (AID 1164); settings: higher = more signal
[4] = compound effects on multiple myeloma cell viability – MM1S, calcein-AM fluorescence, 48 h, basal, profiling panel (AID 1165); settings: higher = more signal;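 also: viability of MM1S multiple myeloma cells under basal unstimulated conditions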
[5] = calcein-AM signal in unstimulated myeloma cells – cell-based, calcein-AM fluorescence, 48 h, PK04 Diversity Set, profiling panel (AID 1166); settings: RPMI8226 myeloma viability, higher = more signal;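 also: cells grown under basal conditions without added stimulus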
[6] = JC-1 mitochondrial signal, unstimulated HepG2 cells – cell-based, JC-1 fluorescence, 24 h, 100 nL compound, profiling panel (AID 1167); settings: HepG2 mitochondrial potential, higher = more signal
[7] = JC-1 mitochondrial signal, unstimulated adipocytes – cell-based, JC-1 fluorescence, 3T3-L1 adipocytes, 24 h, 100 nL compound, profiling panel (AID 1168); settings: JC-1 mitochondrial fluorescence, higher = more signal, called active from +8 up or from −8 down
[8] = JC-1 mitochondrial signal, unstimulated myeloma cells – cell-based, JC-1 fluorescence, RPMI8226, 24 h, 100 nL compound, profiling panel (AID 1169); settings: JC-1 mitochondrial potential fluorescence, higher = more signal
[9] = JC-1 mitochondrial signal, unstimulated MM1S myeloma – cell-based, JC-1 fluorescence, 24 h, 100 nL compound, profiling panel (AID 1170); settings: MM1S mitochondrial potential, higher = more signal
[10] = resazurin metabolic signal in A549 cells – cell-based, resazurin fluorescence, 24 h, PK04 Diversity Set, profiling panel (AID 1171); settings: A549 viability, higher = more signal, called active from +8 up or from −8 down
Also: test concentration not given here.

| SMILES | z-score [1] | z-score [2] | z-score [3] | z-score [4] | z-score [5] | z-score [6] | z-score [7] | z-score [8] | z-score [9] | z-score [10] |
| --- | --- | --- | --- | --- | --- | --- | --- | --- | --- | --- |
| COc1cc(OC)c(C(O)C2C=CC3C(=O)NC(=O)C3N2Nc2ccccn2)cc1Br (stereo not given) | 0.837 | -1.06 | 0.224 | -0.459 | -0.0109 | -0.866 | 0.0212 (inactive) | 0.217 | 0.171 | -0.924 (inactive) |
| O=C(CS)NCCCCCNC(=O)[C@@H]1C[C@@H]2C(=O)NCC(=O)N2[C@@H]1c1ccc(O)cc1 | 0.347 | 0.136 | -1.19 | -0.403 | -0.727 | 1.14 | -0.00814 (inactive) | 0.852 | 0.158 | -1.31 (inactive) |
| COCCCNC(=O)[C@@]1(CCS(=O)(=O)c2ccccc2)N=C(c2ccc(OCCCO)cc2)O[C@H]1c1ccccc1N=[N+]=[N-] | -0.196 | 2.02 | -0.43 | 0.0021 | -2.28 | 0.4 | -0.636 (inactive) | -0.938 | -1.2 | 1.36 (inactive) |
| COCCOC(=O)N1C(=O)[C@@]2(c3cc(C#CCCO)ccc31)[C@H](c1ccc(O)cc1)N1[C@H](c3ccccc3)[C@H](c3ccccc3)OC(=O)[C@H]1[C@@H]2C(=O)N1CCN(c2ncccn2)CC1 | -0.858 | -0.721 | -0.753 | -0.0852 | 0.248 | 0.0243 | -1.45 (inactive) | -0.139 | -0.611 | 0.838 (inactive) |
| Cc1ccc(S[C@]2(C(=O)O)CC(=O)N(C(C)C)[C@@H]2c2ccc(CO)cc2)cc1 | 0.716 | 1.07 | 1.19 | 0.266 | 0.535 | 1.36 | -0.285 (inactive) | 0.00862 | -0.317 | -0.831 (inactive) |
| COCCOC(=O)N1C(=O)[C@@]2(c3ccccc31)[C@H](C(=O)N1CCCCCCC1)[C@H]1C(=O)O[C@H](c3ccccc3)[C@H](c3ccccc3)N1[C@@H]2c1ccc(OCCO)cc1 | -0.134 | -0.202 | -0.265 | -0.88 | -1.07 | -0.639 | -1.75 (inactive) | -0.714 | -1.15 | 0.526 (inactive) |
| CN(C)CCCCCCNC(=O)[C@@H]1C[C@@H]2C(=O)N3CCC[C@H]3C(=O)N2[C@@H]1c1ccc(O)cc1 | 1.26 | 1.09 | 0.773 | 0.581 | -0.586 | 1.06 | 0.342 (inactive) | -0.689 | -0.78 | -0.908 (inactive) |
| [N-]=[N+]=NCc1ccccc1[C@@H]1OC(c2ccc(OCCCO)cc2)=N[C@]1(CCS(=O)(=O)c1ccccc1)C(=O)N1CCCCC1 | 1.26 | -0.418 | 1.43 | -0.504 | -0.0169 | -0.132 | -0.159 (inactive) | -0.653 | -1.87 | -0.182 (inactive) |
| C=C(C)[C@@H]1CC=C(C(O)C2C=CC3C(=O)NC(=O)C3N2Nc2ccc(Cl)cc2Cl)CC1 (stereo not given in full) | -3.8 | 0.641 | -3.88 | -3.71 | -3.89 | -3.7 | -0.432 (inactive) | -0.934 | -0.944 | -2.76 (inactive) |
| COc1ccc(CCNC(=O)[C@@]2(C)c3ccccc3C(=O)N(c3ccc(C)cn3)[C@H]2c2ccc(CO)cc2)cc1 | -0.0466 | -0.2 | -0.352 | -0.64 | -0.081 | -0.429 | 1.22 (inactive) | 0.143 | -0.00393 | 0.236 (inactive) |
| NC(=O)[C@@H]1[C@H]2C(=O)O[C@H](c3ccccc3)[C@H](c3ccccc3)N2[C@H](c2ccc(OCCO)cc2)[C@@]12C(=O)Nc1ccc(C#CC3=CCCCC3)cc12 | -0.985 | 1.06 | -3.51 | -3.28 | -4.06 | -2.81 | 0.396 (inactive) | -0.834 | -1.71 | -1.01 (inactive) |
| C=CCNC(=O)[C@H]1[C@@H]2C(=O)O[C@@H](c3ccccc3)[C@@H](c3ccccc3)N2[C@@H](c2ccc(OCCO)cc2)[C@]12C(=O)Nc1ccc(C#CCC(C(=O)OC)C(=O)OC)cc12 | -0.505 | 0.208 | 0.349 | -1.46 | -3.36 | -0.232 | 0.97 (inactive) | -0.817 | -1.12 | 0.149 (inactive) |
| COc1cc(CO)cc(I)c1O[C@H]1C=C(C(=O)NCCO)C[C@@H](NC[C@@H]2CCCO2)[C@@H]1O | 1 | -0.134 | 0.7 | 0.583 | 0.327 | 0.65 | 0.239 (inactive) | -0.18 | -1.9 | 0.222 (inactive) |
| CCOC(=O)C1=CCC(c2ccc(F)cc2)N(S(=O)(=O)c2ccc(C)cc2)C1 (stereo not given) | -1.02 | -1.12 | -0.444 | -0.434 | -1.5 | -0.717 | -1.01 (inactive) | 0.641 | -1.66 | -0.0491 (inactive) |
| COc1ccc([Si](C)(C)[C@@H]2[C@@H](CC(=O)N3CCC[C@H]3CO)O[C@]3(C(=O)N(Cc4cccc(I)c4)c4ccccc43)[C@H]2C)cc1 | -1.08 | 1.24 | -2.59 | -2.92 | -4.52 | -0.646 | -0.0158 (inactive) | -1.08 | -1.48 | -3.17 (inactive) |
| CCCCN1CC=CC23O[C@@H]4C=CCOC(=O)[C@@H]4[C@H]2C(=O)N(CCCCCCO)[C@@H]3C1=O (stereo not given in full) | 0.327 | -1.36 | 0.215 | 0.546 | 0.569 | -0.71 | -0.228 (inactive) | 0.76 | -0.12 | -0.499 (inactive) |

| SMILES | z-score [1] | z-score [2] | z-score [3] | z-score [4] | z-score [5] | z-score [6] | z-score [7] | z-score [8] | z-score [9] | z-score [10] |
| --- | --- | --- | --- | --- | --- | --- | --- | --- | --- | --- |
| CC(C)=CCCC(C)=CC(O)C1C=CC2C(=O)N(c3ccccc3)C(=O)C2N1Nc1ccc(C(C)C)cc1 (stereo not given) | -1.27 | -0.276 | -0.964 | 0.105 | -0.589 | -1.09 | -0.696 (inactive) | 0.465 | 1.06 | 0.38 (inactive) |
| NCCCCCNC(=O)[C@H]1C[C@H]2C(=O)N[C@@H](Cc3ccccc3)C(=O)N2[C@H]1c1cccc(OCCO)c1 | 1.15 | -0.14 | 1.19 | 0.079 | 0.226 | 0.96 | -0.67 (inactive) | -0.288 | 0.948 | 1.35 (inactive) |
| COc1ccccc1CN1C(=O)c2ccccc2[C@@H](C(=O)NCc2ccccc2)[C@@H]1c1ccc(CO)cc1 | 1.2 | 0.448 | 0.292 | -0.881 | 0.47 | 2.08 | 0.819 (inactive) | -0.288 | 0.544 | 0.832 (inactive) |
| CC1CC/C=C\[C@H]2OC34C=CCN(Cc5ccccc5)C(=O)[C@H]3N(C(C)CO)C(=O)[C@@H]4C2C(=O)O1 (stereo not given in full) | 0.278 | -0.979 | 0.679 | 0.998 | -0.182 | 0.554 | 0.219 (inactive) | 1.11 | 0.741 | 0.418 (inactive) |
| COc1cc2c(cc1O)C(c1cccs1)N(Cc1ccc([N+](=O)[O-])o1)CC2 (stereo not given) | 0.383 | 0.0975 | 0.859 | 0.647 | 0.174 | -0.771 | 0.627 (inactive) | -0.185 | 1.09 | -1.63 (inactive) |
| COC(=O)c1c(CC[C@@H](CO)NC(=O)NCCc2c[nH]c3ccccc23)oc(C(=O)Cc2ccccc2)c1C(=O)OC | -0.22 | 1.12 | -0.496 | 0.49 | 0.459 | -1.27 | -0.484 (inactive) | 0.636 | 0.0389 | 0.926 (inactive) |
| CCOC(=O)[C@H]1C/C=C/C[C@H](C(=O)OCC)C(=O)O[C@H]2[C@@H](OC)O[C@H](CO)[C@@H](OC(=O)c3ccc(Br)cc3)[C@@H]2OC1=O | 0.645 | -0.009 | 0.404 | -3.12 | -3.75 | -0.971 | -0.339 (inactive) | -0.935 | -1.3 | -1.92 (inactive) |
| CCCNC(=O)[C@@]1(Sc2ccc(C)cc2)CC(=O)N(Cc2ccccc2C(F)(F)F)[C@@H]1c1ccc(CO)cc1I | -0.567 | 1.12 | -1.14 | -2.3 | -2.56 | -0.453 | -1.02 (inactive) | -0.355 | -1.78 | 0.821 (inactive) |
| C=C(/C(=C/C[C@H](OC(=O)c1ccncc1)c1ccc(OCCO)cc1)c1cc(C(=O)OC)ccc1OC)C(C)C | 0.0699 | 1.62 | -0.274 | -0.158 | -1.9 | 0.751 | 0.111 (inactive) | -0.143 | 0.503 | 0.827 (inactive) |
| COc1ccc(NN2C(C(O)c3ccc(N(C)C)cc3)C=CC3C(=O)N(C4CCCCC4)C(=O)C32)cc1 (stereo not given) | -0.441 | -1.13 | -0.173 | 0.0375 | -0.136 | -0.134 | -0.771 (inactive) | 0.651 | -1.63 | 0.19 (inactive) |
| O=C1C[C@@](C(=O)NCc2ccccc2)(c2ccc([N+](=O)[O-])cc2)[C@@H](c2ccc(CO)cc2)N1CC12CC3CC(CC(C3)C1)C2 | -0.702 | 0.0687 | -0.487 | -2.81 | -4.32 | 2.17 | 0.112 (inactive) | -0.552 | -1.2 | -3.09 (inactive) |
| OCC1C=C(/C=C/c2ccccc2)CN1Cc1ccccc1Br (stereo not given) | -0.58 | 1.21 | 0.0668 | -3.2 | -3.64 | 1.35 | 0.401 (inactive) | -0.923 | -1.87 | -0.535 (inactive) |
| COc1ccc([Si](C)(C)[C@@H]2[C@@H](CCn3cc(CCO)nn3)O[C@]3(C(=O)N(Cc4cccc(N5C(=O)c6cccc7cccc5c67)c4)c4ccccc43)[C@H]2C)cc1 | -2.01 | 1.32 | -4.46 | -2.86 | -4.41 | -0.414 | 1.02 (inactive) | -0.931 | -2.16 | -3.53 (inactive) |
| COc1cc(CO)cc(I)c1O[C@H]1C=C(C(=O)NCCO)C[C@@H](N(C(=O)c2cc3ccccc3oc2=O)C2CCCCCC2)[C@@H]1O | 0.062 | 1.54 | 1.11 | 0.443 | -0.704 | -1.63 | -1.51 (inactive) | -0.27 | -1.21 | 0.0258 (inactive) |
| COCCCNC(=O)[C@@H]1c2ccccc2C(=O)N(Cc2ccccc2OC)[C@H]1c1ccc(CO)cc1 | -0.0798 | 1.02 | -0.429 | 0.528 | -0.447 | 1.59 | -0.588 (inactive) | -0.171 | -0.391 | 1.71 (inactive) |
| [N-]=[N+]=NCc1ccccc1[C@@H]1OC(c2ccc(OCCCO)cc2)=N[C@]1(CCS(=O)(=O)c1ccccc1)C(=O)N1CCOCC1 | 0.761 | 1.96 | 0.502 | 0.191 | -1.6 | 2.29 | 0.78 (inactive) | -0.356 | -0.412 | 0.218 (inactive) |
